Compound activity deposited in PubChem by National Center for Advancing Translational Sciences (NCATS).
Compounds with a hit are over-represented: about 19% of the library has one in this group of screens.
MARV entry inh – qHTS for inhibitors of binding or entry into cells for Marburg Virus; Marburg virus pseudotyped entry inhibition, cell reporter; Potency, µM (series often up to 37.8 µM), for inactives: top-dose activity change, negative = inhibition, most hits filed as inhibitors; 300,000 tested, 1.8% active; AID 540276, 2011; calls by dose curve; tested in HEK293 cells; further: potency means the concentration at half of the fitted maximal effect; on the % scale 0 is the no-effect control and ±100 the full control effect
Lassa entry inh – qHTS for Inhibitors of binding or entry into cells for Lassa Virus; Lassa virus pseudotype entry inhibition, cell reporter; 300,000 tested, 1.2% active; Potency, µM (top dose mostly 37.9 µM), inactives show at the top dose activity change, negative = inhibition, usual class: inhibitors; calls by dose curve; tested in HEK293 cells; further: potency means the concentration at half of the fitted maximal effect; on the % scale 0 is the no-effect control and ±100 the full control effect; nearly all actives have a fitted effect of over 50% in size
Pf growth 48h – Primary qHTS for delayed death inhibitors of the malarial parasite plastid, 48 hour incubation; Potency, µM (highest dose often 28.7 µM), for inactives: at the top dose activity change, negative = inhibition, hits mostly inhibitors; AID 504832, 2011; 310,000 tested, 5.9% active; P. falciparum luciferase growth in erythrocytes, 48 h; further: potency means the concentration at half of the fitted maximal effect; on the % scale 0 is the no-effect control and ±100 the full control effect
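Erythrocytes infected with P. falciparum carrying an integrated firefly luciferase reporter (2% hematocrit, 0.1% parasitemia final) were exposed to compounds in RPMI 1640 with 0.5% Albumax at 37 C, 5% CO2. Growth inhibition was scored as reduced luminescence.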
Pf growth 96h – Primary qHTS for delayed death inhibitors of the malarial parasite plastid, 96 hour incubation; Potency, µM (doses to about 28.7 µM), without a hit: at the top dose activity change, negative = inhibition, hits mostly inhibitors; 320,000 tested, 6.9% active; P. falciparum luciferase reporter growth, 96 h; AID 504834, 2011; further: potency means the concentration at half of the fitted maximal effect; on the % scale 0 is the no-effect control and ±100 the full control effect
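Two parasite generations (96 h, 37 C, 5% CO2) of compound exposure in infected erythrocytes (0.05% parasitemia, 2% hematocrit). Luciferase-reporter P. falciparum; decreased luminescence indicates inhibited growth, aimed at apicoplast-acting delayed death.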
Shiga toxin inh – A qHTS for Small Molecule Inhibitors of Shiga Toxin; AID 2315, 2010; inhibition, % at 38.7 µM; Vero cells, Shiga toxin protein synthesis inhibition reporter; 290,000 tested, 9.2% active; in the data active means inhibition mostly above about 28%, no sharp cut-off; inactive means mostly below about 43%; further: 0% is about no effect
Cycloheximide cs – Cycloheximide Counterscreen for Small Molecule Inhibitors of Shiga Toxin; cell reporter, cycloheximide protein synthesis inhibition counterscreen; AID 2314, 2010; max response, %; 300,000 tested, 12% active; in the data active means max response mostly above about 13%, no sharp cut-off; inactive means mostly below about 14%; further: read at 38.3 µM for the half of the compounds with a filed dose; 0% is about no effect
* = called active by the depositor; i = inactive; ? = inconclusive; / = not tested or not shown; + = active, no number; [ ] = dose if it differs, or a comment. Unless noted, the call rests on the fitted dose curve; in most records, active means well fitted inhibition curve with a large enough effect; inconclusive means small, poorly fitted or top-dose-only effect, or another doubt; inactive means no such curve, though single readings can be large or run the other way.

SMILES | MARV entry inh | Lassa entry inh | Pf growth 48h | Pf growth 96h | Shiga toxin inh | Cycloheximide cs
Cc1ccccc1SC1CCN(Cc2nc(C3CC3)no2)CC1 | 11%[46.1 µM] | 5% | -1% | ? | 25 | 19*
Cc1cc(C)n(CCN(C)C(=O)CCc2nnc(-c3ccc4c(c3)OCO4)o2)n1 | -4%[46.1 µM] | 4%[46.1 µM] | -26% | 0% | 48 | 9.7*
CCO[C@H]1OC(C(=O)Nc2ccccc2)=C[C@@H](C)[C@@H]1CCCO | / | / | 31% | 32% | 6 | 11*
Nc1ccc(N)cc1 | / | / | ? | ? | 95* | 35*
COc1ccc(NC(=O)NC(=O)c2ccccc2)cc1 | / | / | 283% | 133% | / | 25*
CCCCCCNCc1c(F)cccc1Cl | -3% | 5% | 0% | 30% | 9 | -3
Cc1onc(-c2ccccc2)c1C(=O)NCCc1ccc(S(N)(=O)=O)cc1 | 15% | 14% | -17% | -2% | -13 | 5
COc1ccc(C2C(C(=O)Nc3ccccc3)=C(C)Nc3c(C(=O)Nc4ccccc4)cnn32)cc1 (stereo unspecified) | / | -15%[46.1 µM] | / | / | / | /
O=C(Cn1ccc2ccccc21)Nc1ccc2c(c1)OCO2 | ? | -3%[46.1 µM] | 11% | -36% | 22 | 0
CCCn1c(SCC(=O)Nc2ccc3c(c2)CCC3)n[nH]c1=O | 2% | 5% | 15% | -15% | 3 | 8
O=c1cc(-c2ccccc2)nc2cc(-c3ccc(Br)cc3)[nH]n12 | / | / | ? | 370% | 12 | 9
CCc1ccc(-c2[nH]c3c(c2-c2c(-n4cccc4)n(C)c(=O)n(C)c2=O)c(=O)n(C)c(=O)n3C)cc1 | -1%[46.1 µM] | -8%[46.1 µM] | / | / | / | /
CC(CC(=O)Nc1ccc2c(c1)OCO2)c1ccccc1 (stereo unspecified) | ? | -4%[46.1 µM] | 34% | 115% | 57 | 15*
O=C(O)COCC(=O)Nc1ccc(Oc2ncnc3cc(Cl)ccc23)nc1 | 24%[14.2 µM] | 15% | 30% | 38% | 42 | -3
CCOC(=O)N1CCN(Cc2nc3cc(NC(=O)CC)ccc3n2C)CC1 | ? | 5% | 4% | ? | -3 | -1
CCCN(CCC)C(C(=O)Nc1cccc(OC)c1)c1ccccc1 (stereo unspecified) | ? | 15% | ? | 13µM* | 49 | -1
COc1cc(/C(C)=N/N2CCN(c3ccccc3OC)CC2)ccc1O | / | / | 0% | ? | 20 | 22*
CNC(=O)c1ccc(-c2ccc(OC)cc2)s1 | ? | -10% | 9% | 0% | 78* | 26*
CCOc1ccc(C(=O)Nc2ccccc2C(=O)O)cc1 | ? | ? | 28% | ? | 28 | 13
Cc1ccc(/C=N/NC(=O)CNC(=O)c2cccc([N+](=O)[O-])c2C)o1 | / | / | 18% | 34% | -8 | -2
CCN(CC(=O)Nc1ccc(NC(C)=O)cc1)C(=O)c1ccccc1SCC(=O)N1CCCC1 | / | / | -4% | 9% | / | /
CCC(=O)NC(=S)Nc1ccc(S(=O)(=O)N2CCN(C)CC2)cc1 | 4% | 3% | 5% | 15% | 14 | -3
CNC(=O)c1ccsc1NC(=O)C1CCN(S(=O)(=O)c2cccs2)CC1 | -20%[46.1 µM] | -17% | ? | 5% | / | /
C/C(=N\NC(=O)C1CC1)c1ccc(C(C)(C)C)cc1 | / | / | ? | 0% | 18 | 21
CCC(C)NC(=O)c1c(-c2ccccc2)c(-c2ccccc2)nn(C)c1=O (stereo unspecified) | -9%[46.1 µM] | -19%[46.1 µM] | / | / | / | /
SMILES | MARV entry inh | Lassa entry inh | Pf growth 48h | Pf growth 96h | Shiga toxin inh | Cycloheximide cs
Cc1cc(/C=C2\C(=O)NC(=O)N(c3ccc(Cl)cc3)C2=O)c(C)n1-c1sc2c(c1C#N)CCCC2 | 1% | / | -3% | ? | -13 | -6
CCOC(=O)N1CCN(C(=O)CSCC(=O)Nc2nc(-c3ccc(-c4ccccc4)cc3)cs2)CC1 | / | / | ? | 10µM* | + | 32*
O=C(Nc1ccc(F)cc1F)c1csc(-c2cccs2)n1 | -3% | -28% | i | i | 118* | 48*
Cc1cc(C)c(C(=O)/C=C/c2ccc3c(c2)OCO3)c(=O)[nH]1 | -19%[46.1 µM] | -22% | 0% | 69% | 15 | 3
CCc1ccccc1NC(=O)Cn1nc(C)c2nn(-c3ccc(Cl)cc3)c(C)c2c1=O | / | -2%[46.1 µM] | / | / | / | /
COc1ccc2[nH]cc(C(=O)NCCc3ccccc3)c(=O)c2c1 | ? | ? | 4% | -7% | 28* | 20
O=C(Nc1ccc(Cl)cc1C(=O)N1CCCCC1)c1ccco1 | 18%[46.1 µM] | / | 34% | 45% | -6 | -5
O=C(CN1CCCCC1)N1CCCc2c1c(=O)oc1ccc(OCc3ccccc3)cc21 | ? | -1% | -14% | -105% | -10 | -3
COc1ccc(NC(=O)CSc2ccccc2)cc1S(=O)(=O)N1CCOCC1 | -2% | -15% | -14% | 12µM* | 22 | 1
O=C1C=C(Nc2ccc(Cl)cc2)CC(c2ccc(Cl)cc2)C1 (stereo unspecified) | ? | ? | 9.3µM* | ? | 75 | 36
Cc1cc(C(F)F)n2nc(C(=O)Nc3sc4c(c3C#N)CCC(C)C4)nc2n1 (stereo unspecified) | 6% | 3% | 21% | -58% | -14 | -6
C/C(=N\NC(=O)c1c(Cl)c(C)nn1C)c1cccc(NC(=O)C2CCCC2)c1 | 1% | ? | -23% | ? | 38 | 14*
Cc1cc(OC(C)C(=O)NCCN2CCOCC2)c2c(C)c(C)c(=O)oc2c1 (stereo unspecified) | / | / | 8% | -1% | -6 | -4
COc1ccc(C)cc1NC(=O)c1cn(C)c(=O)c2cc(OC)c(OC)cc12 | 2%[46.1 µM] | -3%[46.1 µM] | / | / | / | /
Oc1ccc(Cl)cc1 | / | / | -1% | -16% | / | /
O=C(Nc1ccccc1)c1ccc(-c2ccc(F)cc2)s1 | ? | 16% | 5% | 54% | 88* | 36*
O=C1C(Cc2ccccc2)Nc2ncnc(N3CCOCC3)c2N1Cc1ccc(Br)cc1 (stereo unspecified) | / | / | 13µM* | ? | / | /
O=C(N1CCCC1)C12CCC3CC(CC(C3)C1)C2 | -4% | 5% | / | 9.3µM* | -12 | -4
COCCCn1c(C(=O)N2CCOCC2)cc2c(=O)n3ccccc3nc21 | / | / | 5% | 0% | -12 | -6
COCCc1nn2c(=O)cc(COC(=O)c3ccc(Br)cc3)nc2s1 | / | 0%[46.1 µM] | / | / | / | /
O=C(Nc1ccc(NC(=O)C2CCCCC2)cn1)c1ccco1 | ? | ? | 39% | -88% | 10 | 39*
Cc1ccc(CN(C(=O)c2cc3ccccc3oc2=O)C2CCS(=O)(=O)C2)cc1 (stereo unspecified) | 8% | -6% | 1% | -20% | 73* | 39*
CC(C)CCOc1ccc(C2=NNC(=O)CC2)cc1 | 30%[46.1 µM] | 7% | 63% | 92% | 43* | 26*
COc1ccc(C2=C/C(=C\c3cccc(OC(C)=O)c3)C(=O)O2)cc1 | -1% | 7% | 18% | ? | 34 | 24*
C#CCOc1c(/C=C\c2nc(O)c([N+](=O)[O-])c(=O)[nH]2)cc(Br)cc1OC | / | / | 5.2µM* | ? | / | -3
Clc1c(-c2nnc3n2CCC3)sc2ccccc12 | 6% | 8% | ? | ? | 50 | 15*
